# Source: the supplement of paper PMC10732440
# ± gives the standard deviation of the averaged measurements.
# Tested on: Caenorhabditis elegans N2 infected with Nematocida parisii ERTm1
# Assay: progeny production relative to DMSO uninfected control; higher = more progeny despite microsporidia infection (inhibition of infection with low host toxicity)
# Settings: infection time 6 days
# Method in brief: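 Values give progeny production relative to spore-free vehicle wells, as a percentage averaged across replicates. For each of three runs per compound and dose, 100 bleach-synchronised wild-type C. elegans L1 larvae per well were grown in 96-well plates with K-medium, E. coli OP50, 15,000 N. parisii spores/μL and compound at 100 μM or 40 μM in 1% DMSO. After 6 days of shaking at 21°C, worms were Rose Bengal-stained, flatbed-scanned and counted with WorMachine.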
Structure (SMILES),progeny production (40 µM) [%],progeny production (100 µM) [%]
Cc1nc(-c2ccc(C3N(C)c4ccc(F)cc4C(=O)N3c3ccccc3)s2)cs1 (centres undefined),3.69 ± 1.5,6.47 ± 4.9
CCCCCc1ccc(C(=O)NCCn2cc(CCCCCc3c[nH]c(N)n3)nn2)cc1,8.32 ± 7.4,2.61 ± 1.4
Nc1cnn(C2OC(CO)C(O)C2O)c(=O)n1 (centres undefined),3.5 ± 1.1,13.1 ± 5.4
COc1ccc(SCC(=O)N2c3ccccc3Sc3ccccc32)cc1,5.84 ± 2.3,14.1 ± 5.9
CC(=O)N1c2ccccc2NC2=C(C(=O)CC(C)(C)C2)C1c1ccc(OCc2ccccc2)cc1 (centres undefined),4.92 ± 0.34,9.82 ± 5.5
CN(C)[C@@H]1C(=O)C(C(N)=O)=C(O)[C@@]2(O)C(=O)C3=C(O)c4c(O)c(NC(=O)CN5CCCC5)cc(F)c4C[C@H]3C[C@@H]12,4.54 ± 0.11,6.16 ± 0.72
O=C(O)c1cc(-c2ccc(Br)cc2)nc2ccc(Cl)cc12,4.63 ± 0.086,11.3 ± 3.5
C/C(=N\NC(=O)C1CC1c1ccccc1)c1ccc(NC(=O)c2ccco2)cc1 (centres undefined),2.3 ± 0.95,6.87 ± 1.1
O=C(NN1C(=O)[C@@H]2[C@@H]3C=C[C@@H]([C@H]4C[C@@H]34)[C@@H]2C1=O)c1ccc(C(F)(F)F)cc1,3.22 ± 1.3,9.48 ± 4
O=C(c1cc(O)nc2ccccc12)N1CCN(c2ccccc2)CC1,5.44 ± 4.1,9.85 ± 7.2
Cc1onc(-c2ccccc2)c1-c1ccc(S(N)(=O)=O)cc1,3.75 ± 1.8,7.71 ± 5.3
O=c1cc(OCc2ccccc2)ccn1Cc1ccccc1,5.55 ± 1.6,13.9 ± 13
Cc1ccn2c(C(=O)NCc3ccccc3)c(C)nc2c1,9.26 ± 8.6,13.1 ± 10
CCc1ccc(C2CC(C(F)(F)F)n3ncc(C(=O)NCc4ccc(OC)cc4)c3N2)cc1 (centres undefined),8.73 ± 4.8,7.32 ± 3.4
O=C(Nc1nnc(-c2ccccc2)o1)c1ccc(F)cc1,5.03 ± 1.8,6.37 ± 4.7
Cc1ncc([N+](=O)[O-])n1CC(C)O (centres undefined),7.4 ± 3.9,7.52 ± 8.6
NC(=O)[C@@H]1CC[C@@H]2CN1C(=O)N2OS(=O)(=O)O,8.69 ± 1.4,22.2 ± 16
NCCCc1ccccc1C(=O)Nc1ncc([N+](=O)O)s1,3.03 ± 1.9,25.2 ± 31
O=C(NNC(=S)Nc1ccc(Cl)cc1)c1ccncc1,2.76 ± 1.4,18.4 ± 12

Structure (SMILES),progeny production (40 µM) [%],progeny production (100 µM) [%]
Cc1oncc1C(=O)Nc1ccc(C(F)(F)F)cc1,3.59 ± 1.6,6.66 ± 5
COc1cc(C(C(=O)NC2CCCCC2)N(C(=O)Cc2c[nH]c3ccccc23)c2ccc(C(C)C)cc2)cc(OC)c1OC (centres undefined),5.01 ± 0.57,7.98 ± 2
O=C(c1ccccc1)N1CCN(c2ccccc2NC(=O)C(Cl)(Cl)Cl)CC1,13 ± 10,12.7 ± 8.6
CCOCc1nc2c(N)nc3ccccc3c2n1CC(C)(C)O,3.75 ± 1.7,14.8 ± 5.8
CCc1cc(Cc2cnc(N)nc2N)cc2c1N(C)CCC2C (centres undefined),11.7 ± 8.4,4.65 ± 0.53
COc1ccc(NS(=O)(=O)c2ccc(Cl)s2)cn1,4.12 ± 0.52,15 ± 3
CNCC(=O)OCc1cccnc1N(C)C(=O)OC(C)[n+]1cnn(C[C@](O)(c2cc(F)ccc2F)[C@@H](C)c2nc(-c3ccc(C#N)cc3)cs2)c1 (some centres undefined),7.13 ± 1.5,16.8 ± 10
COc1ccc2nc(-c3ccccc3)cc(O)c2c1,10.7 ± 7.9,8.32 ± 3.4
COc1cc(C2C3=C(CC(C)(C)CC3=O)Nc3ccccc3N2C(C)=O)ccc1OCc1ccccc1 (centres undefined),2.3 ± 0.93,15.1 ± 15
NC(=O)c1cnccn1,6.68 ± 7.5,6.97 ± 1.1
CC(C)C(=O)N[C@H]1[C@H]([C@H](O)[C@H](O)CO)OC(C(=O)O)=C[C@@H]1N=[N+]=[N-],5.36 ± 3.2,14.6 ± 5.9
CC(C)c1cc2c(cc1S(=O)(=O)O)[C@@]1(C)CCC[C@@](C)(C(=O)O)[C@@H]1CC2,8.72 ± 4.5,4.55 ± 3
CCc1nc2ccc(Cl)cn2c1C(=O)NCc1ccc(N2CCC(c3ccc(OC(F)(F)F)cc3)CC2)cc1,4.78 ± 2.6,6.24 ± 4.5
Nc1nc(-c2ccccc2)nc2[nH]nc(Nc3ccc(C(F)(F)F)cc3)c12,7.69 ± 2.2,29.5 ± 27
CCC[C@H](NC(=O)[C@@H]1[C@H]2CCC[C@H]2CN1C(=O)[C@@H](NC(=O)[C@@H](NC(=O)c1cnccn1)C1CCCCC1)C(C)(C)C)C(=O)C(=O)NC1CC1,9.24 ± 1.8,10.3 ± 1.3
Cc1ccc(C)c(OCCCCCCN2C[C@H](O)[C@@H](O)[C@H](O)[C@H]2CO)c1,3.54 ± 0.93,14.1 ± 11
CCc1c(O)nc2ccc(F)cc2c1OCC1CCC1,6.76 ± 3.3,16.2 ± 9.1
CCc1cc(O)c(Oc2cccnc2N)cc1F,6.17 ± 3.4,10.2 ± 5.5
